# Laboratory results as given in PMC7862700, “An all-to-all approach to the identification of sequence-specific readers for epigenetic DNA modifications on cytosine”.
# Tests used:
# Test in all cases: DAPPL (digital affinity profiling via proximity ligation, sequencing); 10 mM Tris-HCl pH 7.5, 50 mM NaCl, 1 mM DTT, 4% glycerol, room temperature, 30 min; GST-TFs on glutathione beads, 16-mer random dsDNA library, 0.1% formaldehyde crosslink after washing; high values mean tight binding
# [1] = molecular target: T1, FEV (Homo sapiens, UniProt Q99581 1-238); details: protein: recombinant; tags: N-terminal GST; dsDNA, one strand shown
# T1 sequence: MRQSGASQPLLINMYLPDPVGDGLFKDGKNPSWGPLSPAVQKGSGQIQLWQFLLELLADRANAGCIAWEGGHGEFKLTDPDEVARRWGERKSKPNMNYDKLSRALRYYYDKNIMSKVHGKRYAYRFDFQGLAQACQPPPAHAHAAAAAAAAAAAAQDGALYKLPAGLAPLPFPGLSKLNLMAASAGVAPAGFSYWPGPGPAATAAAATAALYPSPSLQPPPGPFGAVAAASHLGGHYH
# Method in brief: (§1)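 Pools of DNA-barcoded human transcription factors, expressed in yeast as GST fusions on glutathione beads and combined with a tag-only sample, were incubated with 200 nmole of a 16-mer random double-stranded DNA library. Incubation took 30 min at room temperature in Tris/NaCl/DTT/glycerol buffer and was followed by washing, 0.1% formaldehyde crosslinking, proximity ligation (BsaI/T4 ligase, 1 h, 37 °C), PCR amplification and sequencing on an Illumina NextSeq500. Binding signal is the ratio of a hexamer's read frequency for a factor to its frequency for the tag-only sample.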
# [2] = molecular target: ETV5 (Homo sapiens, UniProt P41161 1-510); details: protein: recombinant; tags: N-terminal GST; dsDNA, one strand shown
# Sequence of ETV5 (P41161 whole entry): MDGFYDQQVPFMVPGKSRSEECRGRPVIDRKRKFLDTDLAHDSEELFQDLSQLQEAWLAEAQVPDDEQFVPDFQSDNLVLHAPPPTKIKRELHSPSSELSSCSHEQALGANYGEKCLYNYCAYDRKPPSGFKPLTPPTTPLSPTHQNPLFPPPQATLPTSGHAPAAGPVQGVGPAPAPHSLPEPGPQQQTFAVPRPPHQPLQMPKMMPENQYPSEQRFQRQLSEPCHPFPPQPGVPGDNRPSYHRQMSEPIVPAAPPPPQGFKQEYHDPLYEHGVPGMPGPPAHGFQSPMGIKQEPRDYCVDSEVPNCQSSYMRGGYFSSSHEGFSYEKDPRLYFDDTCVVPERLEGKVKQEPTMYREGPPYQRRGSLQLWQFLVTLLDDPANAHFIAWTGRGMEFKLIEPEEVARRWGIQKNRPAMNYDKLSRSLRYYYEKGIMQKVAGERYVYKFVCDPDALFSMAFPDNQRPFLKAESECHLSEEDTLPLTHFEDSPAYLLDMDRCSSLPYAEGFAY
# Method in brief: as §1
# [3] = molecular target: HSF1 (Homo sapiens, UniProt Q00613 1-529); details: protein: recombinant; tags: N-terminal GST; chain copies: 3; dsDNA, one strand shown
# Sequence of HSF1 (Q00613 whole entry): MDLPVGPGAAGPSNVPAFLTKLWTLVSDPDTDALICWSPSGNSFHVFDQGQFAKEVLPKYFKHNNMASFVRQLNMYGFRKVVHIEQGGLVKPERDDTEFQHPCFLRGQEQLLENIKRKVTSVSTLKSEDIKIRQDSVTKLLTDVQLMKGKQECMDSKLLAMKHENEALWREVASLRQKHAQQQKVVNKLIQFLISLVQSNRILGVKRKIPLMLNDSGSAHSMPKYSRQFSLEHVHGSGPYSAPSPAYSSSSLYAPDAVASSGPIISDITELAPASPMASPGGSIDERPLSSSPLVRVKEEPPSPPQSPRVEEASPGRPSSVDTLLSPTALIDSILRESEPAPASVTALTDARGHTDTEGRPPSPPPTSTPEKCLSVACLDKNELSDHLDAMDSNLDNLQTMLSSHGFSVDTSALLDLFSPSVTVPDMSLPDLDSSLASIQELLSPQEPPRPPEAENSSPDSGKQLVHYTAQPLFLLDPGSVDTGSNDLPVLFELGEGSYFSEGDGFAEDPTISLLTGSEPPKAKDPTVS
# Method in brief: as §1
# [4] = molecular target: T2, SPIC (Homo sapiens, UniProt Q8N5J4 1-248); details: protein: recombinant; tags: N-terminal GST; dsDNA, one strand shown
# T2 sequence: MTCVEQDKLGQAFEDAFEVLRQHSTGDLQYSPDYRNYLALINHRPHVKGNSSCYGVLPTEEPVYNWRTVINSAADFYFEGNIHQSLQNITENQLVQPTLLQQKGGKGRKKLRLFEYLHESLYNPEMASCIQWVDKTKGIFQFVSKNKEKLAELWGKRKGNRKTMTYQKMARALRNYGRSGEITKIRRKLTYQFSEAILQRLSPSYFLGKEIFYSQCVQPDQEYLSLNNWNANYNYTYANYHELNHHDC
# Method in brief: as §1
# [5] = molecular target: ELF4 (Homo sapiens, UniProt Q99607 1-663); details: protein: recombinant; tags: N-terminal GST; dsDNA, one strand shown
# Sequence of ELF4 (Q99607 whole entry): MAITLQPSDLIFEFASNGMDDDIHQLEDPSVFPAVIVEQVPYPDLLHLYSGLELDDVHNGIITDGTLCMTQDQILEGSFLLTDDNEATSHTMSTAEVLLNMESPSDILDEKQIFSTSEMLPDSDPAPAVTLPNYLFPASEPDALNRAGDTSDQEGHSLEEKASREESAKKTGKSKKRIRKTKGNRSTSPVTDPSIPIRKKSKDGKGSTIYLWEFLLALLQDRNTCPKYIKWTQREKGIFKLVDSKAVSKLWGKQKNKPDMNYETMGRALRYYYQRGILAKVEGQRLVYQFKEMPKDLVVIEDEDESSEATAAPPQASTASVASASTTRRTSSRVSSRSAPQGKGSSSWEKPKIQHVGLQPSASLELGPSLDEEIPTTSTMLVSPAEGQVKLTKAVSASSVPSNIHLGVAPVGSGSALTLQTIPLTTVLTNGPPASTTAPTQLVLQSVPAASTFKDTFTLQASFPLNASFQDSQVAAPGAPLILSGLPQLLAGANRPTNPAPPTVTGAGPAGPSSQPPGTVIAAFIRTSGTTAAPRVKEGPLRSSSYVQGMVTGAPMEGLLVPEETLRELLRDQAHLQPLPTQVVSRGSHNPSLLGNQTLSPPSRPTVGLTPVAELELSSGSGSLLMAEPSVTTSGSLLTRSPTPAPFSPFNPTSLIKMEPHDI
# Method in brief: as §1
# [6] = molecular target: T3, ELK4 (Homo sapiens, UniProt P28324-2 1-405); details: protein: recombinant; tags: N-terminal GST; dsDNA, one strand shown
# T3 sequence: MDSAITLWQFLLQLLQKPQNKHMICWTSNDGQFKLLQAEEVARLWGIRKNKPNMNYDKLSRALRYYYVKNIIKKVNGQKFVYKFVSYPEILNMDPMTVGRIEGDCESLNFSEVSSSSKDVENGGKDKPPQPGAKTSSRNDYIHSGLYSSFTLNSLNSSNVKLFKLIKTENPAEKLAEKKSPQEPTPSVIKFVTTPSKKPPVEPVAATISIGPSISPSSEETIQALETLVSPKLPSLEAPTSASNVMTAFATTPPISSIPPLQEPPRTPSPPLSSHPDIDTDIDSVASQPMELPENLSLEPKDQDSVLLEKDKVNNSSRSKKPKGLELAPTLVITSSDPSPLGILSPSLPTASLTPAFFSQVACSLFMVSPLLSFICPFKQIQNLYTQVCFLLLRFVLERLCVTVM
# Method in brief: as §1
# [7] = molecular target: T4, ETV2 (Homo sapiens, UniProt O00321 1-342); details: protein: recombinant; tags: N-terminal GST; dsDNA, one strand shown
# T4 sequence: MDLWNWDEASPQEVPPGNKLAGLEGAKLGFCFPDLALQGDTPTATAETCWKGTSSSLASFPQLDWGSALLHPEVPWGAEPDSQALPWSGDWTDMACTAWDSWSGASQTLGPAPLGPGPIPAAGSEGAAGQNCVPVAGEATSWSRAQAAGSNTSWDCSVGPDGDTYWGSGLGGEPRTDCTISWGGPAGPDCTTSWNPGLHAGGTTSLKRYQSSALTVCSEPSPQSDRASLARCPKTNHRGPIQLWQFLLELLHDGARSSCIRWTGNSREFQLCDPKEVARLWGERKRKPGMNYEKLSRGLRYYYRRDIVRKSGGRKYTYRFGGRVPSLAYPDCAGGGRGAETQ
# Method in brief: as §1
# [8] = molecular target: T5, ELF3 (Homo sapiens, UniProt P78545 1-371); details: protein: recombinant; tags: N-terminal GST; dsDNA, one strand shown
# T5 sequence: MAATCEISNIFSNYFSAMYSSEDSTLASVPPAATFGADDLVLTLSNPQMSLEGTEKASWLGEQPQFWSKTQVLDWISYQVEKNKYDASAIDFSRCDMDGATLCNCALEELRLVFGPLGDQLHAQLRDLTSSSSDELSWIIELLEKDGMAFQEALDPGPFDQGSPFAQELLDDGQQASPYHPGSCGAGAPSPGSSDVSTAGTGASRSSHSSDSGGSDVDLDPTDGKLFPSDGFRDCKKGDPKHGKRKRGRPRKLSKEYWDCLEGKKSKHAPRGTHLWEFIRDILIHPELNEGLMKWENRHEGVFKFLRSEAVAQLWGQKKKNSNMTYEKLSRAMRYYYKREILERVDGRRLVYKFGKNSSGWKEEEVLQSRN
# Method in brief: as §1
# [9] = molecular target: CRX (Homo sapiens, UniProt O43186 1-299); details: protein: recombinant; tags: N-terminal GST; dsDNA, one strand shown
# Sequence of CRX (O43186 whole entry): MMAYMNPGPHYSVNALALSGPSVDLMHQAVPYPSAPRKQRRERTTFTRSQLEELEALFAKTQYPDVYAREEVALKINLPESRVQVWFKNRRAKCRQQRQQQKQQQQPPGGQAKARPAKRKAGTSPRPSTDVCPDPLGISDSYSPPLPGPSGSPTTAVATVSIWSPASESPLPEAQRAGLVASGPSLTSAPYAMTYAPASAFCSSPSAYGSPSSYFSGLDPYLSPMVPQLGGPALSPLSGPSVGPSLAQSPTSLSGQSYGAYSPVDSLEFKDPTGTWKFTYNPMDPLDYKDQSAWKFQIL
# Method in brief: as §1
# [10] = molecular target: ETV1 (Homo sapiens, UniProt P50549 1-477); details: protein: recombinant; tags: N-terminal GST; dsDNA, one strand shown
# Sequence of ETV1 (P50549 whole entry): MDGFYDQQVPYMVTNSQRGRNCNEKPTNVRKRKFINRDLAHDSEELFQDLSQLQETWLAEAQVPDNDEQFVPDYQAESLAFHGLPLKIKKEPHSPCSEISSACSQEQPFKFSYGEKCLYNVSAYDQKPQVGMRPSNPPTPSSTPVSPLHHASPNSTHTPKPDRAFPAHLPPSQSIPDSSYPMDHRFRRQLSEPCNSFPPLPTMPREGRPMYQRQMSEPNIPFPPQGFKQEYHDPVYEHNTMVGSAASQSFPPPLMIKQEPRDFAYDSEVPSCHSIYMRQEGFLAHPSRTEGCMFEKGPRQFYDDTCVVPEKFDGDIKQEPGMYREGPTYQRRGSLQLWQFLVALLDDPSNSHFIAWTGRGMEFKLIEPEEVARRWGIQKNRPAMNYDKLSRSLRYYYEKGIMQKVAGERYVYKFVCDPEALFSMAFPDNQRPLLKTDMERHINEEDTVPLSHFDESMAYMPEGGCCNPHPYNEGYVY
# Method in brief: as §1
# [11] = molecular target: T6, ERF (Homo sapiens, UniProt P50548 1-548); details: protein: recombinant; tags: N-terminal GST; dsDNA, one strand shown
# T6 sequence: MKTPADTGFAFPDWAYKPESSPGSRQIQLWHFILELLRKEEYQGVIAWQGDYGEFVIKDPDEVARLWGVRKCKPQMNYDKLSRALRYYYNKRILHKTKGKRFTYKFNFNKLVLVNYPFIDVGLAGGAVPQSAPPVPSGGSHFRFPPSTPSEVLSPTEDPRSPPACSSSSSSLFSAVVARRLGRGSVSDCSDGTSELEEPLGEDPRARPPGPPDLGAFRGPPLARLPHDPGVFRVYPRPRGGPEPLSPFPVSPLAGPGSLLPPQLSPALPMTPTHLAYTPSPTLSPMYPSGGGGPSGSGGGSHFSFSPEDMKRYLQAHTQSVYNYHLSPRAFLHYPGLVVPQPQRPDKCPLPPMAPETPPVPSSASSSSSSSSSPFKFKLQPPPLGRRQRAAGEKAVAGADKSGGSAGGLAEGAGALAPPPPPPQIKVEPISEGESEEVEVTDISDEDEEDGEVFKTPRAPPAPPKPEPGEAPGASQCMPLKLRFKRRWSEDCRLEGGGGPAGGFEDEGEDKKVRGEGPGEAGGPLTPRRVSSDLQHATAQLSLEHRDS
# Method in brief: as §1
# [12] = molecular target: T7, ETV3L (Homo sapiens, UniProt Q6ZN32 1-361); details: protein: recombinant; tags: N-terminal GST; dsDNA, one strand shown
# T7 sequence: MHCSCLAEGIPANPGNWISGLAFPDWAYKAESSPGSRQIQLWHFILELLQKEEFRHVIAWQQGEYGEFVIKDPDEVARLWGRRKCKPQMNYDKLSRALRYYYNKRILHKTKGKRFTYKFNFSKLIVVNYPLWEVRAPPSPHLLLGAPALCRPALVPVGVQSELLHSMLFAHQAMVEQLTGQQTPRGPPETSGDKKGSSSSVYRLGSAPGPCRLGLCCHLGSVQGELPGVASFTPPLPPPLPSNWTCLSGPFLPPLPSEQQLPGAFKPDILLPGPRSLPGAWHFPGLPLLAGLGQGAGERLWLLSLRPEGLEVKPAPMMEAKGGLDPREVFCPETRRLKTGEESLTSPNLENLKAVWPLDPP
# Method in brief: as §1
# [13] = molecular target: T8, ETS2 (Homo sapiens, UniProt P15036 1-469); details: protein: recombinant; tags: N-terminal GST; dsDNA, one strand shown
# T8 sequence: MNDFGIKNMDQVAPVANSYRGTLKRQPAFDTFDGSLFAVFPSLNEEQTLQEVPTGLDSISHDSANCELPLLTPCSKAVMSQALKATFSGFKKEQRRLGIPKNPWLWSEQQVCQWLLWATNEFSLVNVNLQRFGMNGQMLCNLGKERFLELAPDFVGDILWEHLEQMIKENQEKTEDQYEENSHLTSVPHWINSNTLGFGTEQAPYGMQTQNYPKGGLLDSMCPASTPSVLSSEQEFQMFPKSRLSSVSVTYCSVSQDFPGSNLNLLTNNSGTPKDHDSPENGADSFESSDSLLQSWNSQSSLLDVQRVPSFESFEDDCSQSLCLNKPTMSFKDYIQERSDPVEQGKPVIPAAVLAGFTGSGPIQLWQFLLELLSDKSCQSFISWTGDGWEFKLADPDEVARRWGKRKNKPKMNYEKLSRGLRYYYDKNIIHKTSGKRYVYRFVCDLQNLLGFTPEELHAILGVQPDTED
# Method in brief: as §1
# [14] = molecular target: T9, ETV7 (Homo sapiens, UniProt Q9Y603 1-341); details: protein: recombinant; tags: N-terminal GST; dsDNA, one strand shown
# T9 sequence: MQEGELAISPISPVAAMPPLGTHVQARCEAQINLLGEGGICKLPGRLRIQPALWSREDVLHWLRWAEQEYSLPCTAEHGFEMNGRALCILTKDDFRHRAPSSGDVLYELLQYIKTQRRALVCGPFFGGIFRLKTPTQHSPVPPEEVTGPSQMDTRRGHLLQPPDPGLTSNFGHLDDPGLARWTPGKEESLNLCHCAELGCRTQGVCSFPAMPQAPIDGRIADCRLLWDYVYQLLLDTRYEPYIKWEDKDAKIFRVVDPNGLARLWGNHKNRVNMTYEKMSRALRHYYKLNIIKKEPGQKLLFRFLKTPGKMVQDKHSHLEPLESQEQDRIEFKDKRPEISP
# Method in brief: as §1
# [15] = molecular target: T10, ELF5 (Homo sapiens, UniProt Q9UKW6-2 1-255); details: protein: recombinant; tags: N-terminal GST; dsDNA, one strand shown
# T10 sequence: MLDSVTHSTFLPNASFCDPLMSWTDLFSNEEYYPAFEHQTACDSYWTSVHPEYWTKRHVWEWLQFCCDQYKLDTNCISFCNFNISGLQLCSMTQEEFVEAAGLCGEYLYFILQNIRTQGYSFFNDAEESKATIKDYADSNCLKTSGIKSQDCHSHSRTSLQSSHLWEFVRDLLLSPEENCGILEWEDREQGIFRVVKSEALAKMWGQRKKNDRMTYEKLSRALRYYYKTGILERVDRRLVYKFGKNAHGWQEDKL
# Method in brief: as §1
# [16] = molecular target: T11, ETV3 (Homo sapiens, UniProt P41162-2 1-143); details: protein: recombinant; tags: N-terminal GST; dsDNA, one strand shown
# T11 sequence: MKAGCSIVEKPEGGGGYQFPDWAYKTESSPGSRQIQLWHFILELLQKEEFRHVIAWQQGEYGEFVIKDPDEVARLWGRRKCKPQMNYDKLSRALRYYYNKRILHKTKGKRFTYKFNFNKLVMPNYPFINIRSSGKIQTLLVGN
# Method in brief: as §1
# [17] = molecular target: ETV6 (Homo sapiens, UniProt P41212 1-452); details: protein: recombinant; tags: N-terminal GST; dsDNA, one strand shown
# Sequence of ETV6 (P41212 whole entry): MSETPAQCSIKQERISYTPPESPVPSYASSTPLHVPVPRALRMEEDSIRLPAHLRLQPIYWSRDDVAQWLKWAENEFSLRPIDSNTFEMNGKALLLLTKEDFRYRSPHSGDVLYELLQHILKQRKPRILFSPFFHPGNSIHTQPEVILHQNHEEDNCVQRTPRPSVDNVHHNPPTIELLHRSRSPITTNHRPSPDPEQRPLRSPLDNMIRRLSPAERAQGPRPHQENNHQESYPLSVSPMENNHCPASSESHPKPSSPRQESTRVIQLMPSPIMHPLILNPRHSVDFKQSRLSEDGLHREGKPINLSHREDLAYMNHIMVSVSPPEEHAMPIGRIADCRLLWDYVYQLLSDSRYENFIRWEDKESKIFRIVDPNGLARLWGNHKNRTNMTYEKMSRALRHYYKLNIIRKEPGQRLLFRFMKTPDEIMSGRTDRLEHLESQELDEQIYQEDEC
# Method in brief: as §1
sequence,measurement,setting,value
CATTAT,binding signal,[1],"1.18 fold enrichment (6-mer frequency, TF over GST control)"
same,binding signal,[2],"1.09 fold enrichment (6-mer frequency, TF over GST control)"
same,binding signal,[3],"1.26 fold enrichment (6-mer frequency, TF over GST control)"
same,binding signal,[4],"1.25 fold enrichment (6-mer frequency, TF over GST control)"
same,binding signal,[5],"1.21 fold enrichment (6-mer frequency, TF over GST control)"
same,binding signal,[6],"1.28 fold enrichment (6-mer frequency, TF over GST control)"
same,binding signal,[7],"1.05 fold enrichment (6-mer frequency, TF over GST control)"
same,binding signal,[8],"1.33 fold enrichment (6-mer frequency, TF over GST control)"
same,binding signal,[9],"1.65 fold enrichment (6-mer frequency, TF over GST control)"
same,binding signal,[10],"1.32 fold enrichment (6-mer frequency, TF over GST control)"
same,binding signal,[11],"1.21 fold enrichment (6-mer frequency, TF over GST control)"
same,binding signal,[12],"1.24 fold enrichment (6-mer frequency, TF over GST control)"
same,binding signal,[13],"1.21 fold enrichment (6-mer frequency, TF over GST control)"
same,binding signal,[14],"1.31 fold enrichment (6-mer frequency, TF over GST control)"
same,binding signal,[15],"1.12 fold enrichment (6-mer frequency, TF over GST control)"
same,binding signal,[16],"1.15 fold enrichment (6-mer frequency, TF over GST control)"
same,binding signal,[17],"1.2 fold enrichment (6-mer frequency, TF over GST control)"
